Compound activity from PubChem BioAssay.
This is a sample that favours compounds with a hit; in the whole collection about 19% have one here.
TDP1 cell noCPT = qHTS for Inhibitors of human tyrosyl-DNA phosphodiesterase 1 (TDP1): qHTS in cells in absence of CPT; DT40 Tdp1-/- hTDP1 cells, no CPT, ATP luminescence, 48 h; 420,000 tested, 15% active; AID 686978, 2013; Potency, µM (highest dose often 46.2 µM), inactives show at the highest dose activity change, negative = growth inhibition, actives largely listed as inhibitors; also: nearly all actives have a fitted effect of over 55% in size
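No-CPT arm: Tdp1-/-;hTDP1 DT40 cells (400/well) plus compounds, incubated ≥48 hr at 37 °C. Readout CellTiter-Glo luminescence.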
HT1080 IDH1KD tx = HT-1080 IDH1 knockdown cell toxicity (counter line) | 360,000 tested, 2% active | HT-1080 IDH1 knockdown viability, ATP luminescence, 48 h | Potency, µM (top dose mostly 46.1 µM), for inactives: at the highest dose activity, negative = toxicity, most hits filed as cytotoxic | AID 686971;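 also: 0% = DMSO wells and -100% = cell-free medium wells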
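Cytotoxicity counter-line: IDH1KD HT-1080, 48 h, CellTiter-Glo. Curves classed by r2, magnitude and activity.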
HT1080NT lethal = kills 2HG-producing HT-1080-NT fibrosarcoma cells | AID 686970 | HT-1080-NT fibrosarcoma viability, CellTiter-Glo ATP luminescence, 48 h | 360,000 tested, 1.6% active | Potency, µM (doses to about 46.1 µM), for inactives: at the top dose activity, negative = less viability, most hits filed as cytotoxic;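 also: NT is the 2HG producing partner of a matched IDH1 knockdown line; 0% = DMSO-treated cells and -100% = media-only wells without cells; nearly all actives have a fitted effect of over 55% in size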
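Fibrosarcoma NT cells, 750 per well in 5% FBS RPMI, were exposed to compound for 48 hours. Viability: CellTiter-Glo luminescence.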
KB-3-1 cytotox = KB-3-1 parental cell cytotoxicity. KB-3-1 viability, CellTiter-Glo ATP luminescence, 72 h. Potency, µM (top dose mostly 46.1 µM), actives largely listed as cytotoxic. 400,000 tested, 1.4% active; also: nearly all actives have a fitted effect of over 60% in size
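Cells are dispensed, compounds pinned in, plates held at 37 °C for 72 h, then CellTiter-Glo is added and luminescence read after 10 minutes. Cell line: parental KB-3-1 in phenol-red-free DMEM, 10% FBS.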
KB-V1 cytotox = KB-V1 MDR subline cytotoxicity; Potency, µM (series often up to 46.1 µM), hits mostly cytotoxic; KB-V1 MDR cells viability, CellTiter-Glo, 72 h; 400,000 tested, 3.4% active; also: nearly all actives have a fitted effect of over 60% in size
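Luminescent ATP read-out (CellTiter-Glo, 10 min) measures survival of drug-selected KB-V1 MDR cells after 72 h, 37 degrees C compound exposure. Medium: phenol-red-free DMEM, 10% FBS. Values from fitted concentration-response curves.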
DT40 TDP1 CPT = growth inhibition of DT40 Tdp1-/-;hTDP1 cells with camptothecin (screen for TDP1 inhibitors); chicken DT40 Tdp1-/-;hTDP1 cells + 20 nM CPT, ATP luminescence, 48 h; Potency, µM (top dose mostly 46.2 µM), without a hit: top-dose activity change, negative = growth inhibition, most hits filed as inhibitors; 420,000 tested, 12% active; AID 686979; also: nearly all actives have a fitted effect of over 55% in size
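Chicken DT40 Tdp1-/- cells complemented with human TDP1, 400 cells/well, exposed to compounds plus 20 nM camptothecin for at least 48 h at 37 C; viability read as ATP content by CellTiter-Glo luminescence.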
Active calls of the source: *; [ ] = dose if it differs, or a comment. Calls follow the shape of the dose curve; as a rule, active = well fitted curve in the direction sought with a large enough effect; inconclusive = small, poorly fitted or top-dose-only effect, or another doubt; inactive = no such curve, though single readings can be large; an effect the other way counts as inactive or inconclusive. Unless noted, % is scaled to controls: 0 for no effect and ±100 for the full control effect; potency is read from the fitted curve at half-maximal effect.

`COc1ccc(Nc2c3c(c(C#N)c4nc5ccccc5n24)CCC3)cc1` gave TDP1 cell noCPT -12.5%, HT1080 IDH1KD tx -6.5%, HT1080NT lethal -1.5%, KB-3-1 cytotox inactive, KB-V1 cytotox inactive and DT40 TDP1 CPT -13.1%.
`Cc1nn(Cc2ccccc2Cl)c(C)c1C(=O)NC1=NCCS1` gave TDP1 cell noCPT -14.6%, HT1080 IDH1KD tx -11.3%, HT1080NT lethal -11.2%, KB-3-1 cytotox inactive, KB-V1 cytotox inactive and DT40 TDP1 CPT -0.2%.
Screening CCN1CCN(c2cc(C)c3cc(NC(=S)NCCCN4CCc5ccccc5C4)ccc3n2)CC1 returned TDP1 cell noCPT 14.6µM*, HT1080 IDH1KD tx 20.6µM*, HT1080NT lethal 20.6µM*, KB-3-1 cytotox inactive, KB-V1 cytotox inactive and DT40 TDP1 CPT inconclusive.
`CCn1c(C)nc2cc(C(=O)N/N=C/c3cccc(O)c3O)ccc21` gave TDP1 cell noCPT 9.2µM*, HT1080 IDH1KD tx inconclusive, HT1080NT lethal inconclusive, KB-3-1 cytotox inactive, KB-V1 cytotox inactive and DT40 TDP1 CPT 14.6µM*.
For CCCN(CCC)CCCNC(=O)c1cn(-c2ccc(OC)cc2)c(=O)c2ccccc12 the results were TDP1 cell noCPT 22.3%, HT1080 IDH1KD tx 16.4%, HT1080NT lethal 1.1%, KB-3-1 cytotox inactive, KB-V1 cytotox inactive and DT40 TDP1 CPT 1.2%.
For Cc1cc2[nH]c(=O)c(=O)[nH]c2cc1S(=O)(=O)N(C)C1CCCCC1 the results were TDP1 cell noCPT 20.6µM*, HT1080 IDH1KD tx -8.4%, HT1080NT lethal -2.7%, KB-3-1 cytotox inactive, KB-V1 cytotox inactive and DT40 TDP1 CPT 20.6µM*.
`CC1=C(C(=O)Nc2ccc(F)cc2F)C2(CCCCCC2)OC1=O` gave TDP1 cell noCPT -20.4%, KB-3-1 cytotox inconclusive, KB-V1 cytotox inactive and DT40 TDP1 CPT -12.6%.
`Cc1ccc(NC(=S)NC(=O)c2ccccc2)cc1NC(=S)NC(=O)c1ccccc1` gave TDP1 cell noCPT inconclusive, HT1080 IDH1KD tx 9.3%, HT1080NT lethal 4.3%, KB-3-1 cytotox inactive, KB-V1 cytotox inactive and DT40 TDP1 CPT -26.6%.
Screening CC(=O)n1cc(N(C(=O)CCl)c2ccc(Cl)cc2)c2ccccc21 returned TDP1 cell noCPT 1.3µM*, HT1080 IDH1KD tx 6.51µM*, HT1080NT lethal 2.31µM*, KB-3-1 cytotox inconclusive, KB-V1 cytotox inconclusive and DT40 TDP1 CPT 1.46µM*.
Screening Cc1ccc(NC(=O)C(=O)NCC(c2cccnc2)N2CCc3ccccc32)cc1Cl (centres undefined) returned TDP1 cell noCPT 13µM*, KB-3-1 cytotox inactive, KB-V1 cytotox inactive and DT40 TDP1 CPT 18.4µM*.
Screening COC(=O)C1=C(C)OC(N)=C(C#N)C1c1ccccc1F (centres undefined) returned TDP1 cell noCPT -9.3%, HT1080 IDH1KD tx -5.1%, HT1080NT lethal 4.1%, KB-3-1 cytotox inactive, KB-V1 cytotox inconclusive and DT40 TDP1 CPT -22.4%.
For CC(C)N1CCC(C)(C(=O)Nc2ccccc2Oc2ccccc2)C1 (centres undefined) the results were TDP1 cell noCPT -11.9%, HT1080 IDH1KD tx 1.9%, HT1080NT lethal 17.2%, KB-3-1 cytotox inactive, KB-V1 cytotox inconclusive and DT40 TDP1 CPT -11.7%.
For O=[N+]([O-])c1ccc(N2CCOCC2)cc1NCCCO the results were TDP1 cell noCPT inconclusive, HT1080 IDH1KD tx -0.3%, HT1080NT lethal 0.3%, KB-3-1 cytotox inconclusive, KB-V1 cytotox inconclusive and DT40 TDP1 CPT -28.2%.
`COc1ccc(C(=O)C2C(=O)C(=O)N(Cc3ccco3)C2c2cccs2)cc1` (centres undefined) gave TDP1 cell noCPT -11.6%, KB-3-1 cytotox inconclusive, KB-V1 cytotox inconclusive and DT40 TDP1 CPT -26.5%.
Screening COc1cc(C(=O)NCCOc2ccc(C)c(C)c2)cc(OC)c1OC returned TDP1 cell noCPT -10.8%, HT1080 IDH1KD tx -20.7%, HT1080NT lethal 0.2%, KB-3-1 cytotox inconclusive, KB-V1 cytotox inactive and DT40 TDP1 CPT -19.3%.
`CCCn1c(=O)c2sccc2n2c(CCCC(=O)Nc3ccc(C)c(F)c3)nnc12` gave TDP1 cell noCPT 23.1µM* and DT40 TDP1 CPT inconclusive.
For CC(C)c1ccc2occ(CC(=O)Nc3ccccc3Cl)c2c1 the results were TDP1 cell noCPT inconclusive, KB-3-1 cytotox inactive, KB-V1 cytotox inactive and DT40 TDP1 CPT -14.5%.
Cc1ccccc1S(=O)(=O)NC1OC(=O)C(Cl)=C1Cl (centres undefined) was read as TDP1 cell noCPT inconclusive, HT1080 IDH1KD tx -1.3%, HT1080NT lethal 5.4%, KB-3-1 cytotox inactive, KB-V1 cytotox inactive and DT40 TDP1 CPT 20.6µM*.
`CCCCN1CC(COCc2ccccc2)Oc2cccc(Oc3ccc(C)cc3)c2S1(=O)=O` (centres undefined) gave TDP1 cell noCPT 7.31µM*, HT1080 IDH1KD tx -3.0%, HT1080NT lethal inconclusive, KB-3-1 cytotox inactive, KB-V1 cytotox inactive and DT40 TDP1 CPT 8.2µM*.
O=C1c2ccccc2C(=O)N1Cc1cnc(N2CCN(c3ccccc3)CC2)s1 was read as TDP1 cell noCPT 11.6µM*, HT1080 IDH1KD tx -0.8%, HT1080NT lethal -20.1%, KB-3-1 cytotox inconclusive, KB-V1 cytotox inconclusive and DT40 TDP1 CPT 8.2µM*.
`CC(O)(c1cccnc1)c1nc(-c2cccc3cccnc23)cs1` (centres undefined) gave TDP1 cell noCPT inconclusive, HT1080 IDH1KD tx -0.1%, HT1080NT lethal 6.0%, KB-3-1 cytotox inactive, KB-V1 cytotox inactive and DT40 TDP1 CPT -21.9%.
Screening Cc1cccnc1Nc1ncnc(N)c1[N+](=O)[O-] returned TDP1 cell noCPT -4.5%, HT1080 IDH1KD tx inconclusive, HT1080NT lethal 29.8%, KB-3-1 cytotox inactive, KB-V1 cytotox inactive and DT40 TDP1 CPT 3.4%.
`O=C(CCN1C(=O)/C(=C\c2ccccc2)SC1=S)N1CCOCC1` gave TDP1 cell noCPT 10.3µM*, HT1080 IDH1KD tx 7.0%, HT1080NT lethal 5.7%, KB-3-1 cytotox inconclusive, KB-V1 cytotox inconclusive and DT40 TDP1 CPT 8.2µM*.
`CC1(C(=O)NS(=O)(=O)c2cccc(C#N)c2)CCN1C(=O)C1(c2ccc(Cl)cc2)CCC1` (centres undefined) gave TDP1 cell noCPT 5.1%, HT1080 IDH1KD tx 5.8%, HT1080NT lethal -6.3%, KB-3-1 cytotox inactive, KB-V1 cytotox inactive and DT40 TDP1 CPT 7.7%.
